A selection: hits, their analogues and other compounds. The true share with any hit is near 2.9%.
ALOX12 inh: ALOX12 (human) lipoxygenase inhibition; P18054; purified 12hLO, xylenol orange hydroperoxide absorbance; Potency, µM (titrated, usually from 108 µM), hits mostly inhibitors; 1.1% of 580,000 active; AID 1671190
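Hydroperoxide product was detected by ferrous iron/xylenol orange as the 573 to 405 nm absorbance ratio. Arachidonic acid at 40 uM (final) was turned over for 30 min at room temperature by 150 nM human 12hLO, pH 7.0 Hepes buffer, after 15 min compound preincubation.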
POLH inh: blocks human DNA polymerase eta activity; recombinant Pol eta, fluorescent DNA replication assay; Potency, µM (doses to about 114 µM), actives largely listed as inhibitors; 1.2% of 390,000 active; AID 588591
Target sequence (Q9Y253 whole entry, looked up): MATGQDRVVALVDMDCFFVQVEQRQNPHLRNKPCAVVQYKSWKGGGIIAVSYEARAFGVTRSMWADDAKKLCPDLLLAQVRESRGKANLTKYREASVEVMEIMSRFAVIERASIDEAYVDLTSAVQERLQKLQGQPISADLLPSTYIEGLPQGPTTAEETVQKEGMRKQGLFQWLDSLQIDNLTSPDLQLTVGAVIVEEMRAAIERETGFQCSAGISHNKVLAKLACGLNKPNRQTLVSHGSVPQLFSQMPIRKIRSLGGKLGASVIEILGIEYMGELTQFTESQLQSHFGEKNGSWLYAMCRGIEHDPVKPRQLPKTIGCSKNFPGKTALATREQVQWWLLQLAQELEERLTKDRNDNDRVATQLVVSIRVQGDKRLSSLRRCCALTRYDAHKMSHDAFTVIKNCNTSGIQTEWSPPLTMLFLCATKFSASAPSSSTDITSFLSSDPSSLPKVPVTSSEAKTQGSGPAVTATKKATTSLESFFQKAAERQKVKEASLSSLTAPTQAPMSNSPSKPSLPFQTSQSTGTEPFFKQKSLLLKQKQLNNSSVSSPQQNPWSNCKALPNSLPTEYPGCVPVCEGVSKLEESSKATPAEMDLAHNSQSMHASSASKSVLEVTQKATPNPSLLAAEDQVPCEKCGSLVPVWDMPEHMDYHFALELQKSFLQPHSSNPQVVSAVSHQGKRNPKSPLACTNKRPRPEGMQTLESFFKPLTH
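Pol eta at 10 nM preincubated with compounds 15 min at room temperature; reaction started with fluorescent substrate (50 nM final) and read kinetically at 0 and 10 min.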
PI5P4Ka inh: inhibitors of human PI5P4K alpha. P48426. PI5P4Kalpha enzyme, ADP-Glo luminescence, 60 min; hits give low values. max response, %. 1.2% of 330,000 active. AID 652105; active = max response of -50% or lower; inconclusive = between -30% and -50%; inactive = -30% or higher; note: value at the top dose of about 77 µM
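Human PI5P4Kalpha with substrate in 0.038 M HEPES pH 7.4, 0.28 mM EGTA, 0.1% CHAPS, 5% DMSO; reaction started with 5 microM ATP (final), 60 min at room temperature. ADP formed read by ADP-Glo luminescence.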
POLK inh: DNA polymerase kappa (human) inhibition; AID 588579; purified Pol kappa, fluorescent DNA synthesis assay, 10 min; 0.53% of 400,000 active; Q9UBT6; Potency, µM (series often up to 107 µM), usual class: inhibitors
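Activity was followed as the change in fluorescence between reads at 0 and 10 min after starting the reaction with 50 nM substrate. Beforehand, 10 nM polymerase had been preincubated with compound for 15 min at room temperature.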
Pol beta inh-1: DNA polymerase beta (human) inhibition | P06746 | Pol beta primer extension/strand displacement, fluorescence kinetic | Potency, µM (top dose mostly 114 µM), actives largely listed as inhibitors | 1.3% of 340,000 active | AID 485314
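Kinetic readout of DNA synthesis with strand displacement by Pol beta. Compound and 10 nM enzyme sit 15 min at room temperature; 50 nM substrate starts the reaction, read immediately and at 10 min.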
POLI inh: inhibitors of human DNA polymerase iota; Q9UNA4; Pol iota fluorescent replication assay, 10 min; Potency, µM (highest dose often 115 µM), most hits filed as inhibitors; 1% of 390,000 active; AID 588590
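Fluorescent replication assay read twice, at 0 min and 10 min after adding 50 nM (final) substrate. Enzyme (10 nM) and compounds were first incubated 15 min at room temperature; enzyme-free buffer wells were negative controls.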
Pol beta inh-2: Validate hits inhibiting human DNA polymerase beta; shares compounds with Pol beta inh-1; Pol beta primer extension/strand displacement, fluorescence kinetic; Potency, µM, usual class: inhibitors; 87% of 250 active; AID 540280; calls by dose curve
Klenow inh: counter-screen for DNA polymerase beta inhibitors: Klenow fragment inhibition; shares compounds with Pol beta inh-1; 250 tested, under 10 active; activity change, negative = inhibition, % at 57.1 µM; Klenow exo- polymerase counter-screen, fluorescent DNA substrate
HIV RT counter: HIV-1 RT inhibition, pol beta selectivity check; 250 tested, under 10 active; AID 540301; shares compounds with Pol beta inh-1; HIV-1 RT polymerase activity, counter-screen; activity % (negative = inhibition, positive = activation), % at 57.1 µM
POLB valid: DNA polymerase beta inhibition, radiolabeled validation. 91% of 110 active. radiolabeled primer extension gel assay, phosphorimager. AID 540325. inhibition, % at 10 µM. shares compounds with Pol beta inh-1;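 active = inhibition at 10 µM of 30% or more; inconclusive = no clear call, values can overlap the other calls; inactive = inhibition at 10 µM under 30%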
A number is an active result. Unless noted, calls come from the whole dose curve; as a rule, active = well fitted curve in the direction sought with a large enough effect; inconclusive = small, poorly fitted or top-dose-only effect, or another doubt; inactive = no such curve, though single readings can be large; an effect the other way counts as inactive or inconclusive.

What do the screens show for `Cc1nn(-c2cccc(Cl)c2)c2nc(-c3ccco3)cc(C(=O)O)c12`?
ALOX12 inh: 40µM; POLH inh: 18µM; PI5P4Ka inh: inactive; POLK inh: inactive; Pol beta inh-1: 14µM; POLI inh: inconclusive; Pol beta inh-2: inconclusive; Klenow inh: inactive; HIV RT counter: inactive

Results for COc1ccc(CN2CCN(c3nc4ccccc4s3)CC2)cc1 ?
ALOX12 inh: inactive; POLH inh: inactive; PI5P4Ka inh: inactive; POLK inh: inactive; Pol beta inh-1: inactive; POLI inh: inactive

Results for Cc1cnc(-c2ccccc2)n1C1CCNCC1 ?
ALOX12 inh: inactive

Results for O=C(Nc1ccc2c(c1)OCO2)C1CCN(C(=O)CSc2ncnc3ccccc23)CC1 ?
ALOX12 inh: inconclusive; POLH inh: 79µM; POLK inh: inactive; Pol beta inh-1: 20µM; POLI inh: inconclusive; Pol beta inh-2: 35; Klenow inh: inactive; HIV RT counter: inactive; POLB valid: 85

What do the screens show for `CC(C)C(=O)/C(C#N)=C\c1cccc(C#N)c1`?
ALOX12 inh: inactive

What do the screens show for `O=C(c1cccc(S(=O)(=O)N2CCOCC2)c1)N(Cc1ccco1)C1CCS(=O)(=O)C1` (centres undefined)?
ALOX12 inh: inactive

Results for CC1=NN(c2ccccc2)C(=O)/C1=C/c1ccc[nH]1 ?
ALOX12 inh: inactive; POLH inh: inactive; PI5P4Ka inh: inactive; POLK inh: inactive; Pol beta inh-1: inactive; POLI inh: inactive

What do the screens show for `CC1(OC(=O)c2cccs2)C(=O)C=C2C=C3CCCN3C=C2C1=O` (centres undefined)?
POLH inh: 22µM; PI5P4Ka inh: -60; POLK inh: 11µM; Pol beta inh-1: 14µM; POLI inh: 4.5µM; Pol beta inh-2: 28; Klenow inh: inactive; HIV RT counter: inactive

What do the screens show for `COc1ccc(CC(=O)Nc2ccc(-c3cn4ccccc4n3)cc2)cc1`?
ALOX12 inh: inactive; POLH inh: inactive; PI5P4Ka inh: inactive; POLK inh: inactive; Pol beta inh-1: inactive; POLI inh: inactive

How did CCOC(=O)c1cnc2ccccc2c1N1CCCC(CO)C1 (centres undefined) do in these assays?
ALOX12 inh: inactive

How did CC(C)(C)c1nc2ccccc2c2nnc(SCC(=O)Nc3nc4ccccc4s3)n12 do in these assays?
ALOX12 inh: inactive; POLH inh: inactive; POLK inh: inactive; Pol beta inh-1: 0.18µM; POLI inh: 45µM; Pol beta inh-2: inconclusive; Klenow inh: inactive; HIV RT counter: inactive; POLB valid: 85

What do the screens show for `O=C(COC(=O)C1CCN(S(=O)(=O)c2cc([N+](=O)[O-])ccc2Cl)CC1)Nc1ncc(Cl)cc1Cl`?
ALOX12 inh: inactive; POLH inh: 8.9µM; PI5P4Ka inh: -50; POLK inh: 79µM; Pol beta inh-1: 8.9µM; POLI inh: inconclusive; Pol beta inh-2: 28; Klenow inh: inactive; HIV RT counter: inactive; POLB valid: 86

What do the screens show for `O=C(CSc1nc2scc(-c3ccco3)c2c(=O)n1-c1ccccc1)NCC1CCCO1` (centres undefined)?
ALOX12 inh: inactive; POLH inh: inconclusive; PI5P4Ka inh: inconclusive; POLK inh: inactive; Pol beta inh-1: 11µM; POLI inh: 40µM; Pol beta inh-2: inconclusive; Klenow inh: inactive; HIV RT counter: inactive; POLB valid: 70

What do the screens show for `CCOC(=O)c1cnc2c(C)cc(C)cc2c1Nc1cccc([N+](=O)[O-])c1`?
ALOX12 inh: inactive

How did O=C(Nc1nc2ccc(F)cc2s1)C1CCN(S(=O)(=O)c2cc([N+](=O)[O-])ccc2Cl)CC1 do in these assays?
ALOX12 inh: inconclusive; POLH inh: inconclusive; PI5P4Ka inh: inconclusive; POLK inh: inactive; Pol beta inh-1: 8.9µM; POLI inh: inconclusive; Pol beta inh-2: 28; Klenow inh: inactive; HIV RT counter: inactive; POLB valid: 100

Results for Clc1ccccc1C1(c2ccnc(NCc3ccccc3)n2)CCNCC1 ?
ALOX12 inh: inactive

Results for CC1CCN(S(=O)(=O)c2ccc(NC(=O)Cn3nnc(-c4ccccc4F)n3)cc2)CC1 ?
ALOX12 inh: inactive; POLH inh: inconclusive; POLK inh: inconclusive; Pol beta inh-1: 16µM; POLI inh: 50µM; Pol beta inh-2: 35; Klenow inh: inactive; HIV RT counter: inactive

What do the screens show for `COc1ccc(NS(=O)(=O)c2ccc(O)c(NC(=O)c3ccc(S(=O)(=O)N4CCCCCC4)cc3)c2)cc1`?
ALOX12 inh: inactive; POLH inh: inconclusive; PI5P4Ka inh: inactive; POLK inh: inactive; Pol beta inh-1: 13µM; POLI inh: inconclusive; Pol beta inh-2: 35; Klenow inh: inactive; HIV RT counter: inactive

Results for Cc1ccc2nc3sc(C(=O)NCc4ccco4)c(N)c3cc2c1 ?
ALOX12 inh: inactive; POLH inh: inconclusive; PI5P4Ka inh: inactive; POLK inh: inactive; Pol beta inh-1: inconclusive; POLI inh: inactive

What do the screens show for `COc1cc(NC(=O)CSc2nc(-c3ccc(C)cc3)nc3c2Cc2ccccc2O3)cc(OC)c1`?
ALOX12 inh: inactive; POLH inh: inactive; POLK inh: inactive; Pol beta inh-1: inactive; POLI inh: inactive

How did COc1ccccc1Nc1nc(-c2sc(NC(=O)c3cccc(Cl)c3)nc2C)cs1 do in these assays?
Pol beta inh-1: inactive

What do the screens show for `CCCc1nc2sc3c(c2c(=O)[nH]1)CCCC3`?
ALOX12 inh: inactive; POLH inh: inactive; PI5P4Ka inh: inactive; POLK inh: inactive; Pol beta inh-1: inactive; POLI inh: inactive

Results for Cc1cc(=O)[nH]c2ccccc12 ?
ALOX12 inh: inactive; POLH inh: inactive; PI5P4Ka inh: inactive; POLK inh: inactive; Pol beta inh-1: inactive; POLI inh: inactive

Results for CCCN1C(=O)CCc2cc(NS(=O)(=O)c3ccc4c(c3)CCCC4)ccc21 ?
ALOX12 inh: inactive

How did Clc1ccc(OCc2nn3c(-c4ccco4)nnc3s2)c(Cl)c1 do in these assays?
ALOX12 inh: inconclusive; POLH inh: inconclusive; POLK inh: inactive; Pol beta inh-1: 7.9µM; POLI inh: inactive; Pol beta inh-2: 25; Klenow inh: inactive; HIV RT counter: inactive; POLB valid: inconclusive
